Compound activity as filed in PubChem.
Compounds with a hit are over-represented: about 0.5% of the library has one in this group of screens.
Tat export inh = E. coli Tat export inhibitors, primary screen, MC4100, TorA-mCherry reporter, fluorescence, single point. inhibition, % at 10 µM. 340,000 tested, 0.036% active. AID 488895, 2010;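 active = mean replicate inhibition at least 50% and at least half of replicates individually reaching 50%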;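 note: exported cargo escapes ClpAP degradation while cytoplasmic cargo is degraded and loses fluorescence; 0% = median of neutral control wells and 100% = median of NaSCN control wells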
phage Ecoli inh = growth loss of phage-infected E. coli, primary screen, RecBCD inhibitor project, absorbance, with phage, HTS; inhibition, % at 11.9 µM; 360,000 tested, 0.26% active; AID 651602, 2012; in the data active = inhibition above about 11%
E coli growth-1 = E. coli growth inhibition, primary screen, OD600; Escherichia coli growth, 23 h; active compounds read low; OD600 absorbance (test concentration not listed); 330,000 tested, 0.21% active;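 active = OD600 absorbance below the run mean of sample wells minus 3.6 SD, in any replicate, cut at about 0.56 in these data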
AddAB inh = growth inhibition of E. coli expressing H. pylori AddAB, primary screen, AddAB inhibitor project, absorbance. 330,000 tested, 0.29% active. inhibition, % at 11.9 µM. AID 435030, 2010; in the data active = inhibition above about 12%;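 note: 0% = vehicle wells of infected cells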
E coli growth-2 = E. coli V3065 growth inhibition, primary screen, counter-screen for AddAB inhibitor project, absorbance, OD600; 18 h; inhibition, % at 11.9 µM; 330,000 tested, 0.27% active; AID 449728, 2010;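 active = inhibition above the campaign's mean inhibition across all tested compounds plus 3 SD, cut at about 9.9% in these data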;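 note: uninfected addAB+ strain grown without phage in ampicillin broth; 0% = DMSO wells and 100% = ciprofloxacin 0.95 µg/ml wells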
AddAB conf = growth loss of phage-infected E. coli expressing H. pylori AddAB, confirmation, AddAB inhibitor project, absorbance, E. coli V3065, T4 phage, triplicate; shares compounds with AddAB inh; inhibition, % at 11.9 µM; 880 tested, 64% active; OD; T4 phage with gene 2 nonsense mutations;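 active = mean inhibition above a set limit taken from the earlier primary screen, cut at about 13% in these data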;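 note: higher means less bacterial growth since AddAB block lets phage replicate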
RecBCD counter = growth loss of RecBCD+ E. coli with mutant T4 phage, counter-screen for AddAB inhibitor project, absorbance, V66 E. coli; shares compounds with AddAB inh; OD growth; inhibition, % at 11.9 µM; 880 tested, 73% active;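 active = mean inhibition above the mean of solvent-only control wells plus 3 SD, cut at about 4% in these data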;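 note: optical density read after an 18 h incubation at 37 °C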
Bact viability = bacterial viability inhibition counter-screen, confirmation, counter-screen for AddAB inhibitor project, absorbance; shares compounds with AddAB inh; absorbance (AddAB counterscreen); inhibition, % at 11.9 µM; 880 tested, 35% active; AID 488956, 2010; in the data active = inhibition above about 25%
The depositor's hits bear a star.

For NC1C2CN(c3nc4c(cc3F)c(=O)c(C(=O)O)cn4-c3ccc(F)cc3F)CC12 (configuration not stated) the results were Tat export inh 109.2*, E coli growth-1 0.0445*, AddAB inh 100.2*, E coli growth-2 97.6*, AddAB conf 98.7*, RecBCD counter 99.6* and Bact viability 100.6*.
`CC1=NN(C(N)=S)C(=O)C1N=Nc1c(Br)cc(Br)cc1Br` (configuration not stated) gave Tat export inh 3.5, phage Ecoli inh 10.3, AddAB inh 13.5*, E coli growth-2 13.5*, AddAB conf 26.3*, RecBCD counter 13.5* and Bact viability 25.7*.
Cn1nnnc1SCC(=O)Nc1ncc(C(F)(F)F)cc1Cl was read as Tat export inh 8.5, phage Ecoli inh 2.7, E coli growth-1 0.678, AddAB inh 1.3 and E coli growth-2 -1.6.
O=C(Nc1ccc(C2=NCCN2)cc1)c1ccc(C(=O)Nc2ccc(C3=NCCN3)cc2)c([N+](=O)[O-])c1 was read as Tat export inh 63.5*, phage Ecoli inh 9.8, AddAB inh 27.2*, E coli growth-2 24.6*, AddAB conf 86.1*, RecBCD counter 28.9* and Bact viability 28.4*.
CCN(CC)C(=O)c1ccc(/C=C/c2c[nH]c3ccccc23)[n+](C)c1 was read as Tat export inh -4.9, phage Ecoli inh 0.9, E coli growth-1 0.718, AddAB inh 2.1 and E coli growth-2 0.2.
For O=C(N/N=C/c1c(O)ccc2ccccc12)c1ccc(Br)o1 the results were Tat export inh -9.6, phage Ecoli inh 16.2*, AddAB inh 21.4*, E coli growth-2 23.3*, AddAB conf 15.2*, RecBCD counter 17.1* and Bact viability 10.7.
`CCOC(=O)c1ccc(NC(=O)CSc2ccc(-c3cccnc3)nn2)cc1` gave Tat export inh -15.4, phage Ecoli inh 4.9, AddAB inh 16.0*, E coli growth-2 3.5, AddAB conf 3.1, RecBCD counter 4.1* and Bact viability -0.3.
For CC(C)C[C@@H]1CN=C(N)N1C[C@@H]1CCCN1C[C@H](C)N1C[C@@H](Cc2ccccc2)N(CCc2ccc(Cl)c(Cl)c2)C1=N the results were Tat export inh 17.7, AddAB inh 0.7 and E coli growth-2 0.0.
Screening N#Cc1c(SCC(=O)Nc2cccc(F)c2)sc2c(O)cc(=O)[nH]c12 returned Tat export inh 0.7, phage Ecoli inh 1.1, E coli growth-1 0.68, AddAB inh 1.2 and E coli growth-2 -1.2.
`Cc1nccn1CCc1n[nH]c(=S)n1Cc1ccccc1` gave Tat export inh 3.6, phage Ecoli inh 1.8, E coli growth-1 0.633, AddAB inh 2.4 and E coli growth-2 0.9.
COc1cc(C(=O)NNc2nc3cc4c(cc3s2)OCO4)cc(OC)c1OC was read as Tat export inh -2.1, phage Ecoli inh 3.5, E coli growth-1 0.78, AddAB inh 2.2 and E coli growth-2 -0.8.
COc1ccc(C)cc1NC(=O)COC(=O)c1c(-c2ccccc2)noc1C was read as phage Ecoli inh 2.5.
`Cc1cnc(C=NNC(N)=S)c2cccc(N)c12` gave Tat export inh 1.1 and phage Ecoli inh 1.7.
For Cc1occc1C(=O)N/N=C/c1c(O)ccc2ccccc12 the results were Tat export inh 2.0, phage Ecoli inh 10.0, AddAB inh 17.3*, E coli growth-2 14.0*, AddAB conf 17.1*, RecBCD counter 15.8* and Bact viability 8.7.
`O=Cc1ccc(OCc2cccc(C(F)(F)F)c2)cc1O` gave Tat export inh -3.6, phage Ecoli inh 9.7, E coli growth-1 0.612, AddAB inh 13.3*, E coli growth-2 11.8*, AddAB conf 8.0, RecBCD counter 9.5* and Bact viability 5.8.
O=C(NC(c1ccc(Cl)cc1)c1cc(Cl)c2cccnc2c1O)c1cccnc1 (configuration not stated) was read as Tat export inh -7.7, phage Ecoli inh 3.9, AddAB inh 5.0 and E coli growth-2 -1.0.
O=C(c1ccc(Cl)c(Cl)c1)N1CCN(Cc2ccc3c(c2)OCO3)CC1 was read as Tat export inh 2.3, phage Ecoli inh 2.1, E coli growth-1 0.652, AddAB inh 4.3 and E coli growth-2 2.6.
`Cc1cccc(OCCCCCN2CCOCC2)c1` gave Tat export inh 0.0, phage Ecoli inh 0.4 and E coli growth-1 0.603.
For CCn1cc(C(=O)O)c(=O)c2cc(F)c(N3CCN(S(=O)(=O)c4ccc5c(c4)OCCO5)CC3)cc21 the results were Tat export inh -5.9, phage Ecoli inh 7.0, E coli growth-1 0.083*, AddAB inh 93.8*, E coli growth-2 48.3*, AddAB conf 100.6*, RecBCD counter 13.5* and Bact viability 98.7*.
`CCCCCCCCC[n+]1cccc2c3ccccc3ccc21` gave Tat export inh -11.7, E coli growth-1 0.492*, AddAB inh 15.4*, E coli growth-2 15.5*, AddAB conf 9.4, RecBCD counter 6.6* and Bact viability 6.8.
`Cc1cccc(NC(=O)NC(C)C(c2cccs2)N2CCOCC2)c1` (configuration not stated) gave Tat export inh -9.9, phage Ecoli inh 4.5, E coli growth-1 0.73, AddAB inh 99.5*, E coli growth-2 99.2*, AddAB conf -0.8, RecBCD counter 2.3 and Bact viability 2.5.
Cc1sc(NC(=O)CCC(=O)O)c(C#N)c1C was read as Tat export inh -10.4, phage Ecoli inh 0.9, E coli growth-1 0.668, AddAB inh -0.4 and E coli growth-2 1.7.
Screening COC(=O)C(N)Cc1ccc(O)c(O)c1 (configuration not stated) returned Tat export inh 7.4, phage Ecoli inh -1.0, E coli growth-1 0.681, AddAB inh 1.2 and E coli growth-2 0.8.
Cc1ccc2nc(-c3ccc(O)cc3)c(Nc3ccc4c(c3)OCCO4)n2c1 was read as Tat export inh -1.1, phage Ecoli inh 1.6, E coli growth-1 0.712, AddAB inh 16.6*, E coli growth-2 14.1*, AddAB conf -2.1, RecBCD counter -0.8 and Bact viability -3.5.
Screening Cc1ccc(NC(=O)CC2C(=O)NCCN2C(=O)c2ccc(F)cc2)cc1 (configuration not stated) returned Tat export inh 2.9, phage Ecoli inh 0.2, E coli growth-1 0.688, AddAB inh 0.6 and E coli growth-2 1.7.
